Measurements from PubChem BioAssay (NCATS).
Records with an inconclusive call do not appear. The source made the active and inactive calls. Calls follow the shape of the dose curve; as a rule, active = well fitted curve in the direction sought with a large enough effect; inconclusive = small, poorly fitted or top-dose-only effect, or another doubt; inactive = no such curve, though single readings can be large; an effect the other way counts as inactive or inconclusive.

Assays:
[1] = Cellular Toxicity (caspase-3) Mesangial (AID 660); settings: mesangial cells, normalized: DMSO 0%, 100 µM tamoxifen 100%; at 91.7 µM (top of the series);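 also: combined caspase 3 and 7 activity read by Caspase-Glo luminescence; cells exposed to compound for 16 h before the caspase read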
Summary of the method: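 Luminescent Caspase-Glo 3/7 readout (aminoluciferin substrate cleavage, 20 min RT) after 16 h compound exposure at 37 °C of normal human mesangial cells. Signal increase normalized between DMSO basal and 100 uM tamoxifen; Hill-equation AC50.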

[2] = Cellular Toxicity (caspase-3) SK-N-SH (AID 661);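 also: cells exposed to compound for 16 hours; 0% = DMSO basal and 100% = 10 µM staurosporine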
Summary of the method: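 Luminescent Caspase-Glo 3/7 read-out after 16 hr compound exposure of SK-N-SH neuroblastoma cells at 37 °C. Signal increase normalized to DMSO (basal) and 10 uM staurosporine (100%); AC50 from Hill equation fits of qHTS concentration-response data.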

[3] = Cellular Toxicity (caspase-3) H-4-II-E (AID 663); settings: H-4-II-E rat hepatoma, scaled: DMSO 0%, 100 µM tamoxifen 100%; at 92.2 µM (top of the series);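 also: cells exposed to compound for 16 hr before readout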
Summary of the method: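 H-4-II-E rat hepatoma, 1500 cells/well, 5 hr settle at 37 °C; compound 16 hr, 37 °C, complete medium; Caspase-Glo 3/7, 20 min RT; luminescence. DMSO = 0%, 100 uM tamoxifen = 100%; Hill-equation AC50.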

[4] = Cellular Toxicity (caspase-3) Hek293 (AID 664); settings: HEK293 caspase-3 activation, DMSO = 0%, 100 µM tamoxifen = 100%; at 92.2 µM (top of the series);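 also: cells exposed to compound for 16 h at 37 °C before readout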
Summary of the method: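 Luminescent Caspase-Glo 3/7 readout (aminoluciferin release) in HEK293 cells after 16 h compound treatment, 37 °C. Normalization: DMSO = basal, 100 uM tamoxifen = 100% stimulation. Concentration-response fitted with standard Hill equation for AC50.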

[5] = Cellular Toxicity (caspase-3) N2a (AID 665);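 also: compound exposure lasted 16 h at 37 °C before readout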
Summary of the method: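 Luminescent Caspase-Glo 3/7 readout in N2a mouse neuroblastoma cells after 16 h compound exposure at 37 °C. Signal scaled to DMSO (basal) and 10 uM staurosporine (100%). Concentration-response fitted with Hill equation for AC50.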

[6] = Cellular Toxicity (caspase-3) NIH 3T3 (AID 666);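 also: 0% = DMSO basal and 100% = 100 µM tamoxifen stimulation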
Summary of the method: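 NIH 3T3, 1000 cells/well, 5 hr settle then 16 hr compound at 37°C; Caspase-Glo 3/7, 20 min RT, luminescence. DMSO = basal, 100 uM tamoxifen = 100%. Hill-equation AC50, qHTS.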

[7] = Cellular Toxicity (caspase-3) Renal Proximal Tubule (AID 667); settings: Potency: caspase-3 activation;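 also: cells exposed to compound for 16 hours at 37 °C before detection; 0% = DMSO basal and 100% = 10 µM staurosporine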
Summary of the method: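 Luminescent caspase 3/7 signal from peptide-aminoluciferin cleavage measures apoptosis in freshly isolated rat kidney proximal tubule cells after 16 h compound exposure. Concentration-response data are normalized to DMSO and 10 uM staurosporine, and AC50 values come from Hill equation fits.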

[8] = biological target: Cytochrome P450 3A4 (Homo sapiens) (UniProt P08684); test: qHTS Assay for Inhibitors and Substrates of Cytochrome P450 3A4 (AID 884); also: % is scaled to controls: 0 for no effect and ±100 for the full control effect; nearly all actives have a fitted effect of over 50% in size
Cytochrome P450 3A4 (Homo sapiens), sequence (P08684 whole entry, looked up): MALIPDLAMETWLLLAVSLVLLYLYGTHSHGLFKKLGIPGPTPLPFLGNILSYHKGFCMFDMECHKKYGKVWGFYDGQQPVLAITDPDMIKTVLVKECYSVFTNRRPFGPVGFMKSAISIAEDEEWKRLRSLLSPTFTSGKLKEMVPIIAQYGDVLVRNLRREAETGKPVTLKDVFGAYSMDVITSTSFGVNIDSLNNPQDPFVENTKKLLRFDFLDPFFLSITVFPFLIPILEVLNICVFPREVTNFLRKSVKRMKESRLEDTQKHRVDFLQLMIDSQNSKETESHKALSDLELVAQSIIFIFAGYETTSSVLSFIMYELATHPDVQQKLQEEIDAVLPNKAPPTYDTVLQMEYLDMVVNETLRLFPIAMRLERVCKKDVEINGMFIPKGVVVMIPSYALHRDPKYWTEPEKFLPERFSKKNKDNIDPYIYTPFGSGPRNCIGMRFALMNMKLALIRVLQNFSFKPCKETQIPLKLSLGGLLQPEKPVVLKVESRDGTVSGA
Summary of the method: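 Luminescent readout of luciferin produced by CYP3A4 (20 nM) dealkylation of Luciferin-PPXE, 25 uM (its KM). NADPH-driven reaction ran 60 min at RT after 10 min compound preincubation; data scaled to 57 uM ketoconazole as 100% inhibition.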

[9] = Cell Viability - LYMP2-001 (AID 921);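 also: cells exposed to compound for 24 h at 37 °C; 0% = DMSO only and full inhibition = tetraoctylammonium bromide control wells; nearly all actives have a fitted effect of over 70% in size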
Summary of the method: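 CellTiter-Glo luminescence (intracellular ATP) after 24 hr compound exposure at 37 C, 2500 lymphoblastoid cells/well in complete medium. AC50 fitted with standard Hill equation; tetraoctylammonium bromide positive control.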

[10] = biological target: Cytochrome P450 3A4 (Homo sapiens) (UniProt P08684); test: qHTS Assay for Activators of Cytochrome P450 3A4 (AID 885); also: nearly all actives have a fitted effect of over 65% in size
Summary of the method: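 Activators are scored by enhanced luminescence from CYP3A4 conversion of luciferin-PPXE (25uM, equal to KM) to luciferin, after 60 min at RT with an NADPH-regenerating system.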

NS(=O)(=O)O
inactive: caspase-3 activation [1] 1.36% | outcome [2] | caspase-3 activation [3] 1.83% | caspase-3 activation [4] 1.35% | outcome [5] | outcome [6] | Potency [7] | Potency [8] | Potency [9]

CCC(C)O (configuration not stated)
inactive: caspase-3 activation [1] 0.681% | outcome [2] | caspase-3 activation [3] 1.46% | caspase-3 activation [4] -1.23% | outcome [5] | outcome [6] | Potency [7] | Potency [8] | Potency [9]

Cc1cccc2ccccc12
inactive: caspase-3 activation [1] 0.763% | outcome [2] | caspase-3 activation [3] 0.93% | caspase-3 activation [4] 0.828% | outcome [5] | outcome [6] | Potency [7] | Potency [8] | Potency [9]

Clc1ccc(Cl)c(Cl)c1Cl
inactive: caspase-3 activation [1] -0.853% | outcome [2] | caspase-3 activation [3] -0.982% | caspase-3 activation [4] -1.37% | outcome [5] | outcome [6] | Potency [7] | Potency [8] | Potency [9]

COC(=O)CCC(=O)OC
inactive: caspase-3 activation [1] -0.284% | outcome [2] | caspase-3 activation [3] 0.845% | caspase-3 activation [4] -0.32% | outcome [5] | outcome [6] | Potency [7] | Potency [8] | Potency [9]

O=[N+]([O-])c1cccc(C(F)(F)F)c1
inactive: caspase-3 activation [1] -1.76% | outcome [2] | caspase-3 activation [3] -0.931% | caspase-3 activation [4] 0.383% | outcome [5] | outcome [6] | Potency [7] | Potency [8] | Potency [9]

Cc1ccc(C(=O)O)cc1
inactive: caspase-3 activation [1] -0.126% | outcome [2] | caspase-3 activation [3] 1.11% | caspase-3 activation [4] 0.649% | outcome [5] | outcome [6] | Potency [7] | Potency [8] | Potency [9]

C=CCOC(=O)COCCC(C)C
inactive: caspase-3 activation [1] -0.0239% | outcome [2] | caspase-3 activation [3] -0.913% | caspase-3 activation [4] -2.01% | outcome [5] | outcome [6] | Potency [7] | Potency [8] | Potency [9]

C=CCCCCCCC=C
inactive: caspase-3 activation [1] 4.38% | outcome [2] | caspase-3 activation [3] 1.95% | caspase-3 activation [4] 5.13% | outcome [5] | outcome [6] | Potency [7] | Potency [8] | Potency [9]

CC(C)=CCC/C(C)=C/C=O
inactive: caspase-3 activation [1] 0.108% | outcome [2] | caspase-3 activation [3] 0.873% | caspase-3 activation [4] -2.02% | outcome [5] | outcome [6] | Potency [7] | Potency [8] | Potency [9]

Cc1nc2ccc(Cl)cc2[nH]1
inactive: caspase-3 activation [1] -0.773% | outcome [2] | caspase-3 activation [3] 0.101% | caspase-3 activation [4] -1.32% | outcome [5] | outcome [6] | Potency [7] | Potency [8] | Potency [9]

CC1CCCO1 (configuration not stated)
inactive: caspase-3 activation [1] -0.0447% | outcome [2] | caspase-3 activation [3] -0.992% | caspase-3 activation [4] -1.6% | outcome [5] | outcome [6] | Potency [7] | Potency [8] | Potency [9]

O=C(O)c1cccc(Cl)c1Cl
inactive: caspase-3 activation [1] 0.259% | outcome [2] | caspase-3 activation [3] -0.64% | caspase-3 activation [4] -1.27% | outcome [5] | outcome [6] | Potency [7] | Potency [8] | Potency [9]

CCc1ccccc1
inactive: caspase-3 activation [1] -1.29% | outcome [2] | caspase-3 activation [3] 1.3% | caspase-3 activation [4] -0.962% | outcome [5] | outcome [6] | Potency [7] | Potency [8] | Potency [9]

CC(C)(O)C(=O)O
inactive: caspase-3 activation [1] -0.246% | outcome [2] | caspase-3 activation [3] -0.178% | caspase-3 activation [4] 0.779% | outcome [5] | outcome [6] | Potency [7] | Potency [8] | Potency [9]

Nc1cc([N+](=O)[O-])ccc1C(=O)O
inactive: caspase-3 activation [1] -0.673% | outcome [2] | caspase-3 activation [3] -1.05% | caspase-3 activation [4] -2.97% | outcome [5] | outcome [6] | Potency [7] | outcome [10] | Potency [9]

CC(C)CO
inactive: caspase-3 activation [1] 0.186% | outcome [2] | caspase-3 activation [3] -0.412% | caspase-3 activation [4] -2.74% | outcome [5] | outcome [6] | Potency [7] | Potency [9]

Clc1cc(Cl)cc(Cl)c1
inactive: caspase-3 activation [1] -0.669% | outcome [2] | caspase-3 activation [3] 0.838% | caspase-3 activation [4] 0.505% | outcome [5] | outcome [6] | Potency [7] | Potency [9]

C[C@@H]1O[C@@H](O[C@@H]2[C@@H](O)[C@H](OCCc3ccc(O)c(O)c3)O[C@H](CO[C@@H]3O[C@H](CO)[C@@H](O)[C@H](O)[C@H]3O)[C@H]2OC(=O)/C=C/c2ccc(O)c(O)c2)[C@H](O)[C@H](O)[C@H]1O
inactive: caspase-3 activation [1] -1.14% | outcome [2] | caspase-3 activation [3] -0.514% | caspase-3 activation [4] -1.55% | outcome [5] | outcome [6] | Potency [7] | outcome [10] | Potency [9]

CC(C)C(C)C
inactive: caspase-3 activation [1] 0.762% | outcome [2] | caspase-3 activation [3] -0.199% | caspase-3 activation [4] -1.39% | outcome [5] | outcome [6] | Potency [7] | Potency [9]

COc1cccc2sc(N)nc12
inactive: caspase-3 activation [1] 1.13% | outcome [2] | caspase-3 activation [3] 0.718% | caspase-3 activation [4] -1.25% | outcome [5] | outcome [6] | Potency [7] | outcome [10]

Cc1ccc(C(C)(C)C)cc1
inactive: caspase-3 activation [1] -0.798% | outcome [2] | caspase-3 activation [3] 0.123% | caspase-3 activation [4] -1.91% | outcome [5] | outcome [6] | Potency [7] | Potency [8] | Potency [9]

c1ccc2c(c1)ccc1ncccc12
inactive: caspase-3 activation [1] -0.196% | outcome [2] | caspase-3 activation [3] 0.297% | caspase-3 activation [4] 1.59% | outcome [5] | outcome [6] | Potency [7] | Potency [9]
